# Test results from the supplement of paper PMC10338343.
# ± gives the standard deviation.
# Tested on: MILI (PIWIL2) piRISC loaded with L1MC piRNA (26 nt)
# Assay: pre-steady-state target cleavage rate (min^-1); guide: L1MC piRNA 5'p-UAACUAAAUACUAUGCAAGCUGUAGG; MIWI and MILI are mouse PIWI proteins and EfPiwi is from a freshwater sponge; tags in brackets are library labels; higher = faster piRNA-guided slicing of the target
# Summary of the method: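 The pre-steady-state cleavage rate was obtained by Cleave-'n-Seq with a burst-and-steady-state fit. A transcribed, DNA-blocked target RNA library (0.1 nM) was mixed with 1 nM active affinity-purified piRISC carrying one synthetic guide, with or without 500 nM GTSF1 partner protein, in HEPES–potassium acetate buffer at 33 °C for 0–8 or 0–960 min. Uncleaved targets were sequenced and normalised to depth and to weakly complementary targets, with three trials pooled and k3 capped at 0.0001 min^-1.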
# [1] = auxiliary factor: 500 nM mouse GTSF1
# [2] = auxiliary factor: none (no GTSF1)
Sequence,pre-steady-state target cleavage rate [1],pre-steady-state target cleavage rate [2]
UCCUGGAUGUCCUUGCAUACAUUUUAGUUA,0.00731 ± 0.0047,0.00422 ± 0.0019
UCCUGGAUGUCGAUAGCAUAGUAUUUAGUUA,0.0459 ± 0.014,0.00341 ± 0.0026
UCCUGGAUGUGCUUGCAAGUAUUUAGUUA,0.00781 ± 0.0036,0.00503 ± 0.0024
UCCUGGAUCAGCUUGCUAUGUAUUUAGUUA,0.0176 ± 0.0068,0.00553 ± 0.0022
UCCUGGAUGUCCGUGCAUAGUAUUUAGUUA,0.0403 ± 0.011,0.00675 ± 0.0027
UCCUGGAUGUCGAUGCAUAGUAAUUUAGUUA,0.0247 ± 0.008,0.00496 ± 0.0023
UCCUGCUACAGCUUGCAUUGUUUUUAGUUA,0.0212 ± 0.007,0.00289 ± 0.0028
UCCUGGAUCAGCUUGCAUUGUUUUUAGUUA,0.0121 ± 0.0054,0.00431 ± 0.0023
UCCUGGAUGUCCUGUGCAUAGUAUUUAGUUA,0.0823 ± 0.025,0.0123 ± 0.0036
UCCUGGAUGUCCUUGCAUAGUAUUCUAGUUA,0.1 ± 0.022,0.00384 ± 0.0034
UCCUGGAUGUCGUUGCAUACUAUUUAGUUA,0.0161 ± 0.0052,0.00383 ± 0.002
UCCUGGUACAGCUUGGAAAGUAUUUAGUUA,0.111 ± 0.014,0.00903 ± 0.0035
UCCUGGAUGUCCAUGCAUAGUAUUUAGUUA,0.0603 ± 0.016,0.00432 ± 0.0026
UCCUGGAUGUGCUUGCUUACUAUUUAGUUA,0.0117 ± 0.005,0.00477 ± 0.0024
UCCUGGUACAGCAACCAUAGUAUUUAGUUA,0.286 ± 0.042,0.00442 ± 0.0027
UCCUCGUACACCUUGCAUAGUAUUUAGUUA,0.239 ± 0.022,0.00634 ± 0.0021
UCCUCCUACAGCUUGCAUUGUAUUUACUUA,0.145 ± 0.021,0.00286 ± 0.0022
UCCUGGAUGUGCUAGCAUACUAUUUAGUUA,0.0195 ± 0.0053,0.00539 ± 0.002
UCCUGGAUGUCGAUGCAUAGUAUUUAGUCA,0.111 ± 0.02,0.00347 ± 0.0027
UCCUGGAUGAGCUUGCUUAGUAUUUACUUA,0.124 ± 0.031,0.00394 ± 0.0031
